According to the supplement of paper PMC4466140:

molecular target: AgAbp1; assay: SPOT peptide array binding signal intensity (averaged, normalized) (arbitrary units (background-subtracted, floor 0; scale differs between SH3 domains)); higher = stronger binding of the SH3 domain to the peptide
Method in brief: (§1)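 The binding signal is the normalized, background-subtracted spot intensity averaged over replicates; its arbitrary units differ between domains. It was obtained by incubating 10 μg/ml GST-fused SH3 domains from four yeast species overnight at 4°C in TBS-based blocking buffer on cellulose membranes with synthetic 15-mer peptides, cysteines replaced by serines, then detecting with anti-GST antibody, HRP anti-mouse secondary and luminol.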

Row | Binder | SPOT peptide array binding signal intensity
1 | AIPPPVPNRPGGTTN | ≤ 0

molecular target: AgBbc1; assay: as above
Method in brief: as §1

Row | Binder | SPOT peptide array binding signal intensity
2 | AIPPPVPNRPGGTTN | 1380

molecular target: AgBem1-D1; assay: as above
Method in brief: as §1

Row | Binder | SPOT peptide array binding signal intensity
3 | AIPPPVPNRPGGTTN | ≤ 0

molecular target: AgBzz1-D1; assay: as above
Method in brief: as §1

Row | Binder | SPOT peptide array binding signal intensity
4 | AIPPPVPNRPGGTTN | 61

molecular target: AgBzz1-D2; assay: as above
Method in brief: as §1

Row | Binder | SPOT peptide array binding signal intensity
5 | AIPPPVPNRPGGTTN | ≤ 0

molecular target: AgCyk3; assay: as above
Method in brief: as §1

Row | Binder | SPOT peptide array binding signal intensity
6 | AIPPPVPNRPGGTTN | ≤ 0

molecular target: AgFus1; assay: as above
Method in brief: as §1

Row | Binder | SPOT peptide array binding signal intensity
7 | AIPPPVPNRPGGTTN | ≤ 0

molecular target: AgHof1; assay: as above
Method in brief: as §1

Row | Binder | SPOT peptide array binding signal intensity
8 | AIPPPVPNRPGGTTN | ≤ 0

molecular target: AgHse1; assay: as above
Method in brief: as §1

Row | Binder | SPOT peptide array binding signal intensity
9 | AIPPPVPNRPGGTTN | 13

molecular target: AgLsb1; assay: as above
Method in brief: as §1

Row | Binder | SPOT peptide array binding signal intensity
10 | AIPPPVPNRPGGTTN | 373

molecular target: AgLsb4; assay: as above
Method in brief: as §1

Row | Binder | SPOT peptide array binding signal intensity
11 | AIPPPVPNRPGGTTN | 1024

molecular target: AgMyo5; assay: as above
Method in brief: as §1

Row | Binder | SPOT peptide array binding signal intensity
12 | AIPPPVPNRPGGTTN | 3.5

molecular target: AgNbp2; assay: as above
Method in brief: as §1

Row | Binder | SPOT peptide array binding signal intensity
13 | AIPPPVPNRPGGTTN | ≤ 0

molecular target: AgRvs167; assay: as above
Method in brief: as §1

Row | Binder | SPOT peptide array binding signal intensity
14 | AIPPPVPNRPGGTTN | 269

molecular target: AgSho1; assay: as above
Method in brief: as §1

Row | Binder | SPOT peptide array binding signal intensity
15 | AIPPPVPNRPGGTTN | ≤ 0

molecular target: AgSla1-D1-D2; assay: as above
Method in brief: as §1

Row | Binder | SPOT peptide array binding signal intensity
16 | AIPPPVPNRPGGTTN | ≤ 0

molecular target: AgSla1-D3; assay: as above
Method in brief: as §1

Row | Binder | SPOT peptide array binding signal intensity
17 | AIPPPVPNRPGGTTN | ≤ 0

molecular target: CaAbp1-D1; assay: as above
Method in brief: as §1

Row | Binder | SPOT peptide array binding signal intensity
18 | AIPPPVPNRPGGTTN | ≤ 0

molecular target: CaAbp1-D2; assay: as above
Method in brief: as §1

Row | Binder | SPOT peptide array binding signal intensity
19 | AIPPPVPNRPGGTTN | ≤ 0

molecular target: CaBbc1; assay: as above
Method in brief: as §1

Row | Binder | SPOT peptide array binding signal intensity
20 | AIPPPVPNRPGGTTN | 2040

molecular target: CaBem1-D1; assay: as above
Method in brief: as §1

Row | Binder | SPOT peptide array binding signal intensity
21 | AIPPPVPNRPGGTTN | 0.5

molecular target: CaBzz1-D1; assay: as above
Method in brief: as §1

Row | Binder | SPOT peptide array binding signal intensity
22 | AIPPPVPNRPGGTTN | 570

molecular target: CaBzz1-D2; assay: as above
Method in brief: as §1

Row | Binder | SPOT peptide array binding signal intensity
23 | AIPPPVPNRPGGTTN | 79

molecular target: CaCyk3; assay: as above
Method in brief: as §1

Row | Binder | SPOT peptide array binding signal intensity
24 | AIPPPVPNRPGGTTN | 192

molecular target: CaFus1; assay: as above
Method in brief: as §1

Row | Binder | SPOT peptide array binding signal intensity
25 | AIPPPVPNRPGGTTN | ≤ 0

molecular target: CaHof1; assay: as above
Method in brief: as §1

Row | Binder | SPOT peptide array binding signal intensity
26 | AIPPPVPNRPGGTTN | 0.5

molecular target: CaHse1; assay: as above
Method in brief: as §1

Row | Binder | SPOT peptide array binding signal intensity
27 | AIPPPVPNRPGGTTN | 1.75

molecular target: CaLsb1; assay: as above
Method in brief: as §1

Row | Binder | SPOT peptide array binding signal intensity
28 | AIPPPVPNRPGGTTN | 1

molecular target: CaLsb4; assay: as above
Method in brief: as §1

Row | Binder | SPOT peptide array binding signal intensity
29 | AIPPPVPNRPGGTTN | 2490

molecular target: CaMyo5; assay: as above
Method in brief: as §1

Row | Binder | SPOT peptide array binding signal intensity
30 | AIPPPVPNRPGGTTN | ≤ 0

molecular target: CaNbp2; assay: as above
Method in brief: as §1

Row | Binder | SPOT peptide array binding signal intensity
31 | AIPPPVPNRPGGTTN | 1

molecular target: CaRvs167; assay: as above
Method in brief: as §1

Row | Binder | SPOT peptide array binding signal intensity
32 | AIPPPVPNRPGGTTN | 1180

molecular target: CaRvs167-3; assay: as above
Method in brief: as §1

Row | Binder | SPOT peptide array binding signal intensity
33 | AIPPPVPNRPGGTTN | 1.25

molecular target: CaSho1; assay: as above
Method in brief: as §1

Row | Binder | SPOT peptide array binding signal intensity
34 | AIPPPVPNRPGGTTN | 7

molecular target: CaSla1-D1-D2; assay: as above
Method in brief: as §1

Row | Binder | SPOT peptide array binding signal intensity
35 | AIPPPVPNRPGGTTN | ≤ 0

molecular target: CaSla1-D3; assay: as above
Method in brief: as §1

Row | Binder | SPOT peptide array binding signal intensity
36 | AIPPPVPNRPGGTTN | ≤ 0

molecular target: ScAbp1; assay: as above
Method in brief: as §1

Row | Binder | SPOT peptide array binding signal intensity
37 | AIPPPVPNRPGGTTN | ≤ 0

molecular target: ScBbc1; assay: as above
Method in brief: as §1

Row | Binder | SPOT peptide array binding signal intensity
38 | AIPPPVPNRPGGTTN | 515

molecular target: ScBem1-D1; assay: as above
Method in brief: as §1

Row | Binder | SPOT peptide array binding signal intensity
39 | AIPPPVPNRPGGTTN | ≤ 0

molecular target: ScBzz1-D1; assay: as above
Method in brief: as §1

Row | Binder | SPOT peptide array binding signal intensity
40 | AIPPPVPNRPGGTTN | 5

molecular target: ScBzz1-D2; assay: as above
Method in brief: as §1

Row | Binder | SPOT peptide array binding signal intensity
41 | AIPPPVPNRPGGTTN | 1.5

molecular target: ScCyk3; assay: as above
Method in brief: as §1

Row | Binder | SPOT peptide array binding signal intensity
42 | AIPPPVPNRPGGTTN | ≤ 0

molecular target: ScFus1; assay: as above
Method in brief: as §1

Row | Binder | SPOT peptide array binding signal intensity
43 | AIPPPVPNRPGGTTN | ≤ 0

molecular target: ScHof1; assay: as above
Method in brief: as §1

Row | Binder | SPOT peptide array binding signal intensity
44 | AIPPPVPNRPGGTTN | 3

molecular target: ScHse1; assay: as above
Method in brief: as §1

Row | Binder | SPOT peptide array binding signal intensity
45 | AIPPPVPNRPGGTTN | 8

molecular target: ScLsb1; assay: as above
Method in brief: as §1

Row | Binder | SPOT peptide array binding signal intensity
46 | AIPPPVPNRPGGTTN | 1120

molecular target: ScLsb2; assay: as above
Method in brief: as §1

Row | Binder | SPOT peptide array binding signal intensity
47 | AIPPPVPNRPGGTTN | 302

molecular target: ScLsb3; assay: as above
Method in brief: as §1

Row | Binder | SPOT peptide array binding signal intensity
48 | AIPPPVPNRPGGTTN | 1950

molecular target: ScLsb4; assay: as above
Method in brief: as §1

Row | Binder | SPOT peptide array binding signal intensity
49 | AIPPPVPNRPGGTTN | 857

molecular target: ScMyo3; assay: as above
Method in brief: as §1

Row | Binder | SPOT peptide array binding signal intensity
50 | AIPPPVPNRPGGTTN | 26

molecular target: ScMyo5; assay: as above
Method in brief: as §1

Row | Binder | SPOT peptide array binding signal intensity
51 | AIPPPVPNRPGGTTN | 1.75

molecular target: ScNbp2; assay: as above
Method in brief: as §1

Row | Binder | SPOT peptide array binding signal intensity
52 | AIPPPVPNRPGGTTN | 15

molecular target: ScPex13; assay: as above
Method in brief: as §1

Row | Binder | SPOT peptide array binding signal intensity
53 | AIPPPVPNRPGGTTN | 858

molecular target: ScRvs167; assay: as above
Method in brief: as §1

Row | Binder | SPOT peptide array binding signal intensity
54 | AIPPPVPNRPGGTTN | 1860

molecular target: ScSho1; assay: as above
Method in brief: as §1

Row | Binder | SPOT peptide array binding signal intensity
55 | AIPPPVPNRPGGTTN | ≤ 0

molecular target: ScSla1-D1-D2; assay: as above
Method in brief: as §1

Row | Binder | SPOT peptide array binding signal intensity
56 | AIPPPVPNRPGGTTN | 13.5

molecular target: ScSla1-D3; assay: as above
Method in brief: as §1

Row | Binder | SPOT peptide array binding signal intensity
57 | AIPPPVPNRPGGTTN | ≤ 0

molecular target: SpAbp1-D1; assay: as above
Method in brief: as §1

Row | Binder | SPOT peptide array binding signal intensity
58 | AIPPPVPNRPGGTTN | ≤ 0

molecular target: SpBbc1; assay: as above
Method in brief: as §1

Row | Binder | SPOT peptide array binding signal intensity
59 | AIPPPVPNRPGGTTN | 358

molecular target: SpBzz1-D1; assay: as above
Method in brief: as §1

Row | Binder | SPOT peptide array binding signal intensity
60 | AIPPPVPNRPGGTTN | 146

molecular target: SpBzz1-D2; assay: as above
Method in brief: as §1

Row | Binder | SPOT peptide array binding signal intensity
61 | AIPPPVPNRPGGTTN | 0.5

molecular target: SpCyk3; assay: as above
Method in brief: as §1

Row | Binder | SPOT peptide array binding signal intensity
62 | AIPPPVPNRPGGTTN | 1

molecular target: SpHof1; assay: as above
Method in brief: as §1

Row | Binder | SPOT peptide array binding signal intensity
63 | AIPPPVPNRPGGTTN | ≤ 0

molecular target: SpHof1-2; assay: as above
Method in brief: as §1

Row | Binder | SPOT peptide array binding signal intensity
64 | AIPPPVPNRPGGTTN | ≤ 0

molecular target: SpHof1-3; assay: as above
Method in brief: as §1

Row | Binder | SPOT peptide array binding signal intensity
65 | AIPPPVPNRPGGTTN | 16

molecular target: SpHse1; assay: as above
Method in brief: as §1

Row | Binder | SPOT peptide array binding signal intensity
66 | AIPPPVPNRPGGTTN | 8.5

molecular target: SpLsb1; assay: as above
Method in brief: as §1

Row | Binder | SPOT peptide array binding signal intensity
67 | AIPPPVPNRPGGTTN | 959

molecular target: SpLsb4; assay: as above
Method in brief: as §1

Row | Binder | SPOT peptide array binding signal intensity
68 | AIPPPVPNRPGGTTN | 2930

molecular target: SpMyo1; assay: as above
Method in brief: as §1

Row | Binder | SPOT peptide array binding signal intensity
69 | AIPPPVPNRPGGTTN | 9.5

molecular target: SpNbp2; assay: as above
Method in brief: as §1

Row | Binder | SPOT peptide array binding signal intensity
70 | AIPPPVPNRPGGTTN | 6.5

molecular target: SpPex13; assay: as above
Method in brief: as §1

Row | Binder | SPOT peptide array binding signal intensity
71 | AIPPPVPNRPGGTTN | ≤ 0

molecular target: SpRvs167; assay: as above
Method in brief: as §1

Row | Binder | SPOT peptide array binding signal intensity
72 | AIPPPVPNRPGGTTN | 2560

molecular target: SpSla1-D1-D2; assay: as above
Method in brief: as §1

Row | Binder | SPOT peptide array binding signal intensity
73 | AIPPPVPNRPGGTTN | ≤ 0

molecular target: SpSla1-D3; assay: as above
Method in brief: as §1

Row | Binder | SPOT peptide array binding signal intensity
74 | AIPPPVPNRPGGTTN | ≤ 0
